In PubChem BioAssay AID485364 (National Center for Advancing Translational Sciences (NCATS), 2010):
The campaign covered roughly 360,000 compounds. About 11,000 (3.1%) were called active. A call without a number means that no potency is given here. Not shown: some 4% with an inconclusive outcome. Calls follow the shape of the dose curve; as a rule, active = well fitted inhibition curve with a large enough effect; inconclusive = small, poorly fitted or top-dose-only effect; inactive = no such curve, though single readings can be large or run the other way. This excerpt belongs to a sample that is enriched for actives.

target: Schistosoma mansoni thioredoxin glutathione reductase (TGR) (UniProt Q962Y6); assay: qHTS Assay for the Inhibitors of Schistosoma Mansoni Peroxiredoxins; conditions: purified TGR, DTNB reduction, TNB absorbance 405 nm; series mostly up to 114 µM; also: nearly all actives have a fitted effect of over 60% in size
Text: Schistosomiasis is a major neglected tropical disease that currently affects over 200 million. It is caused by different species of flatworms, such as Schistosoma mansoni. Over the last century, drugs to treat the disease have evolved from potassium antimonyl tartrate, artemisinin, oxamniquine, to praziquantel, with praziquantel remaining the universally-used single drug of choice over the past three decades. However, transmission rates have changed little with praziquantel, and there is evidence for the development of drug resistant parasites. Because there is currently no suitable alternative therapy available, there is an urgent need to identify new targets and drugs for schistosomiasis treatment. Thioredoxin glutathione reductase (TGR), one uniquely positioned S. mansoni enzyme, has been identified as a major component of the worms' distinct and compressed antioxidant "firewall". TGR is a multifunctional enzyme that catalyzes the interconversion between reduced and oxidized forms of both glutathione (GSH) and thioredoxins, thus making it an attractive new antiparasitic target. Recently, a quantitative high-throughput screen of the NIH Molecular Libraries Small Molecule Repository (MLSMR, ~71K at the time of the screen in 2007) was performed using an assay that targeted both TGR and peroxiredoxin2 (Prx2, an H2O2-reducing enzymatic component of the S. mansoni redox "firewall") by following the decrease of NADPH fluorescence. […] Additional mechanistic link between exogenous NO donation and parasitic injury for the oxadiazole-2-oxide class of compounds was also expanded and better defined. Although the screen addressed both TGR and Prx2, the assay required post-screen target deconvolution for further characterization of the actives. In addition, the fluorescence assay was also subject to fluorescence interference from compound library members. We have developed a 1536-well-based kinetic HTS assay to address TGR alone. The assay followed the reduction of 5, 5'-dithiobis (2-nitrobenzoic acid) (DTNB) (Ellman's reagent) by NADPH and measured the increase in absorbance at 412 nm of the reaction product, TNB. […] This assay format can be used to screen the current MLSMR collection (with >300K compounds available) to find novel TGR inhibitors. Furoxan is a good choice to serve as a positive control in the primary HTS assay.
Three microliters of reagents (100 uM NADPH and 20 nM TGR or 100 uM NADPH as no-enzyme control) were dispensed into 1,536-well black clear-bottomed plates. Compounds (23 nL) were transferred via Kalypsys pin tool equipped with 1536-pin array (10 nL slotted pins, V&P Scientific, San Diego, CA). The plates were then be incubated for 15 min at room temperature, and 1 uL aliquot of 500 uM NADPH were added, immediately followed by a 1 uL aliquot of 15 mM DTNB to start the reaction. The plate was transferred to a ViewLux high-throughput CCD imager (Perkin-Elmer, Wellesley, MA) where kinetic measurements of the TNB absorbance were acquired using a 405 excitation filter. Throughout the screen, reagent bottles and all liquid lines were made light-tight to minimize reagent degradation. All screening operations were performed on a fully integrated robotic system (Kalypsys, San Diego, CA) containing one RX-130 and two RX-90 anthropomorphic robotic arms (Staubli, Duncan, SC). Library plates were screened starting from the lowest and proceeding to the highest concentration, and a "double-dipping" step of the highest concentration was required to access higher concentrations of compounds. Vehicle-only plates, with DMSO being pin-transferred to the entire column 5-48 compound area, were inserted uniformly at the beginning and the end of each library in order to monitor for and record any shifts in the background, which can be affected by reagent dispensers or loss in enzyme activity overtime. […]
Potency is read from the fitted curve at half-maximal effect.

Row | Structure (SMILES) | Potency
1 | O=C(NCc1ccco1)C1CCCN(S(=O)(=O)c2ccccc2)C1 (configuration not stated) | inactive
2 | COC(=O)c1cc(NC(=O)CCc2c(C)nc3c4c(C)cc(C)nc4nn3c2C)cc(C(=O)OC)c1 | inactive
3 | CCc1cccc(NC(=O)c2cnc(N3CCOCC3)c3ccccc23)c1 | inactive
4 | CC(C)c1ccc(NC(=O)CN(C)S(=O)(=O)c2ccc3c(c2)c(=O)n(C)c(=O)n3C)cc1 | inactive
5 | O=C(CCS(=O)(=O)c1ccccc1)NC1CCCC1 | inactive
6 | O=c1cc(CO)oc(C(Nc2cccc(C(F)(F)F)c2)c2ccccn2)c1O (configuration not stated) | 11.2 µM (active)
7 | CCC(C)n1c(-c2cc(OC)c(OC)c(OC)c2)nc2nc3ccccc3nc21 (configuration not stated) | inactive
8 | O=C(COc1ccccc1F)OCc1cc(=O)n2nc(C3CCCCC3)sc2n1 | inactive
9 | CCc1nn(CCCC(=O)NCc2ccccc2OC)c(=O)c2cc3occc3n12 | inactive
10 | CCCn1c2ccccc2c2cnn(CC(=O)NCCCOC(C)C)c(=O)c21 | inactive
11 | Cn1c(-c2ccc(F)cc2)cnc1SCC(=O)NNC(=O)Cc1ccccc1 | inactive
12 | CCCC(=O)NC(=S)Nc1ccc(CN2CCOCC2)cc1 | inactive
13 | O=C(/C=C/c1ccco1)Nc1cccc(-c2nc3ccccc3[nH]2)c1 | 14.1 µM (active)
14 | Cc1ccc(NC(=O)Cn2c(=O)n(-c3ccccc3)c(=O)c3c4c(sc32)CCCC4)cc1 | inactive
15 | CN1C(=O)c2ccccc2Sc2ccc(NC(=O)Cc3ccc(Cl)cc3)cc21 | inactive
16 | Cc1ccc(C(=O)Nc2cc3c(cc2N2CCCC2)n(C)c(=O)c(=O)n3C)cc1 | inactive
17 | COc1ccc(C2CC(=O)N(Cc3ccccc3C)c3c2c(C)nn3-c2nc(C)cc(C)n2)c(OC)c1 (configuration not stated) | inactive
18 | Cc1cc(C)c2nc(N(CCN(C)C)C(=O)/C=C/c3cccs3)sc2c1 | inactive
19 | O=C(CSc1oc(-c2ccccc2)nc1S(=O)(=O)c1ccc(Br)cc1)NC1CCCCC1 | inactive
20 | Cc1nc(-c2ccc(Cl)cc2)sc1C1(C)CC(c2ccccc2F)=NO1 (configuration not stated) | inactive
21 | O=C(NCC#CCSc1nnc(-c2cccc3ccccc23)o1)c1cccs1 | 22.4 µM (active)

Row | Structure (SMILES) | Potency
22 | Cc1nn(C(C)C(=O)NCCc2ccccc2)c(=O)c2c1sc1ccccc12 (configuration not stated) | inactive
23 | CC(C)(C)c1ccc(C(=O)NNC(=O)Cc2ccccc2)cc1 | inactive
24 | Cc1n[nH]c(=O)c2c(NC(=O)COC(=O)c3ncc(Cl)c(Cl)c3Cl)oc(C)c12 | 15.8 µM (active)
25 | COc1ccc(S(=O)(=O)NCc2cccn2Cc2cccc(C)c2)cc1Cl | inactive
26 | O=C(Cc1ccc(S(=O)(=O)N2CCCC2)s1)NC1CCCCCC1 | inactive
27 | COc1ccc(N2CCN(C3CC(=O)N(c4ccc5c(c4)OCCO5)C3=O)CC2)cc1 (configuration not stated) | inactive
28 | CN(CCOc1ccccc1)C(=O)c1cc(COc2c(F)cccc2F)on1 | inactive
29 | Oc1cc2c(cc1CN1CCN(c3ccccc3)CC1)OCO2 | 1.58 µM (active)
30 | COc1ccc2cc(CCl)c(Cl)nc2c1 | 31.6 µM (active)
31 | Cc1ccc(NC(=O)C2CCN(S(=O)(=O)c3cc(-c4noc(C)n4)ccc3C)CC2)c(C)c1 | inactive
32 | O=C(/C=C/c1ccccc1)N1CCN(Cc2cc(=O)n3nc(-c4ccccc4F)sc3n2)CC1 | inactive
33 | CC(C)(C)c1ccc(/C=C/C(=O)NC2CCS(=O)(=O)C2)cc1 (configuration not stated) | inactive
34 | Cc1cc(C)cc(C(=O)NCCN2CCOCC2)c1 | inactive
35 | COc1ccccc1CNC(=O)C(=O)NCC(c1ccco1)S(=O)(=O)c1ccc(F)cc1 (configuration not stated) | 10 µM (active)
36 | O=C(Nc1ccc(CN2CCOCC2)cc1)c1cc(Cl)ccc1Cl | inactive
37 | CCCNc1ncnc2c1c(-c1ccccc1)cn2-c1ccc(OCC)cc1 | inactive
38 | Cc1ccc(N2C(=O)CC(N3CCSCC3)C2=O)c(C)c1 (configuration not stated) | 50.1 µM (active)
39 | CCSc1nnc2c(n1)OC(c1ccc(OCC(=O)O)cc1)Nc1ccccc1-2 (configuration not stated) | inactive
40 | c1coc(-c2nc3nc4ccccc4n3nc2-c2ccco2)c1 | 44.7 µM (active)
41 | CN(C)S(=O)(=O)c1ccc(N/C=C(\[N+](=O)[O-])S(=O)(=O)c2ccccc2)cc1 | 14.1 µM (active)
42 | Cc1ccccc1-n1c(C)cc(/C=C2\NC(=O)NC2=O)c1C | inactive

Row | Structure (SMILES) | Potency
43 | CC(C)c1ccc(NC(=O)c2cc(S(=O)(=O)N3CCc4ccccc4C3)ccc2F)cc1 | inactive
44 | O=C(NCc1ccco1)C(c1ccncc1)N(C(=O)Cn1nnc2ccccc21)c1ccccc1 (configuration not stated) | inactive
45 | O=C(c1ccc(Cl)s1)N(Cc1nnc(-c2ccccc2Cl)o1)C1CC1 | inactive
46 | CSc1nn(Cc2cccc(C)c2)c(N)c1S(=O)(=O)c1ccccc1 | inactive
47 | CSc1ccc(NC(=O)Cn2nnnc2-c2ccccc2F)cc1 | inactive
48 | Cc1ccc(NS(=O)(=O)c2ccc3c(c2)n(C)c(=O)c(=O)n3C)c(C)c1 | inactive
49 | COc1ccc(/C=C/C(=O)c2cc(Br)ccc(=O)c2O)cc1 | 15.8 µM (active)
50 | Cc1ccc(C)c(N2C(=O)N(Cc3c(F)cccc3Cl)c3ccccc3S2(=O)=O)c1 | inactive
51 | CCC(CC)NC(=O)/C=C/c1cccc([N+](=O)[O-])c1 | inactive
52 | Cc1ccc2nc(COc3ccc(NC(=O)COc4ccccc4F)cc3)cc(=O)n2c1 | inactive
53 | C=C(C)C(=O)O[C@H]1C/C(C)=C\C(=O)/C=C(\C)[C@H](O)[C@@H]2OC(=O)C(=C)[C@@H]21 | 3.55 µM (active)
54 | CC(=O)N1CCCc2cc(S(=O)(=O)N3CCC(C(=O)NC4CCCCC4)CC3)ccc21 | inactive
55 | Cc1ccc2nc(SCC(=O)N3CCN(c4ccccc4)CC3)nc(=O)n2c1 | 50.1 µM (active)
56 | Cc1cc(C)n2nc(SCC(=O)NC(=O)NCc3ccco3)nc2n1 | inactive
57 | Cc1ccc(-n2nc(CO)c(C(=O)NCCc3ccccc3)n2)cc1 | inactive
58 | CCS(=O)(=O)N1CCc2cc(C(=O)NCc3ccc(C)cc3)ccc21 | inactive
59 | CCCCSc1ncnc2c1sc1nc(N3CCOCC3)c3c(c12)CCCC3 | inactive
60 | Cc1c2cnn(CC(=O)NCc3ccccn3)c(=O)c2c(C)n1Cc1ccc(Cl)cc1 | 44.7 µM (active)
61 | O=[N+]([O-])c1cc(S(=O)(=O)N2CCCC2)ccc1NN=C1CCCC1 | inactive
62 | O=S(=O)(NCCCN1CCOCC1)c1ccc(F)c(Cl)c1 | inactive
